Records with an inconclusive call do not appear. The source made the active and inactive calls. Unless noted, the call rests on the fitted dose curve; in most records, active means well fitted curve in the direction sought with a large enough effect in the repeat runs; inconclusive means weak or mixed curves; inactive means no such curve, though single readings can be large; an effect the other way counts as inactive or inconclusive.
Key:
[1] = biological target: Progesterone receptor (Homo sapiens) (UniProt P06401); experiment: qHTS assay to identify small molecule agonists of the progesterone receptor (PR) signaling pathway (AID 1346784; calls by dose curve; further: nearly all actives have a fitted effect of over 30% in size)
Method in brief: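 Agonist qHTS: compounds pinned onto 3,000 PR-UAS-bla HEK 293T cells per well in charcoal-stripped serum medium, 16hr at 37C, then beta-lactamase activity measured by LiveBLAzer FRET fluorescence after 2 hours at room temperature.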

[2] = biological target: Progesterone receptor (Homo sapiens) (UniProt P06401); experiment: qHTS assay to identify small molecule antagonists of the progesterone receptor (PR) signaling pathway (AID 1346795; active means well fitted inhibition curve with a large enough effect in the signal ratio in the repeat runs, not every such curve was filed as active; the % refers to the signal ratio; further: potency means the concentration at half of the fitted maximal effect)
Method in brief: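 Antagonist mode with agonist R5020 at 1 nM final and 16 hr incubation at 37C. Reporter was beta-lactamase driven by UAS in HEK293T (PR-UAS-bla), 2% charcoal-stripped serum; signal from LiveBLAzer FRET substrate, 2 hr at room temperature.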

[3] = qHTS assay to identify small molecule antagonists of the progesterone receptor (PR) signaling pathway - cell viability counter screen (AID 1346798); further: nearly all actives have a fitted effect of over 50% in size; further: potency means the concentration at half of the fitted maximal effect
Method in brief: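 Cytotoxicity read as CellTiter-Glo luminescence (30 min, room temperature) in the same wells as the beta-lactamase readout. HEK293T PR-UAS-bla cells in charcoal-stripped 2% FBS received compound and R5020, then 16 h at 37C, 5% CO2.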

[4] = qHTS assay to identify small molecule agonists of the progesterone receptor (PR) signaling pathway - cell viability counter screen (AID 1346799; calls by dose curve; further: nearly all actives have a fitted effect of over 45% in size; further: potency means the concentration at half of the fitted maximal effect)
Method in brief: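 Cytotoxicity measured by CellTiter-Glo luminescence (30 min, RT) in the same wells as the PR beta-lactamase agonist read. Those HEK293T cells had 16 h compound treatment at 37 C in 2% charcoal-stripped FBS medium.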

[5] = qHTS assay to identify small molecule antagonists of the TGF-beta/Smad signaling pathway - cell viability counter screen (AID 1346824); further: nearly all actives have a fitted effect of over 50% in size
Method in brief: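 SBE-bla HEK 293T cells, incubated overnight, then compound plus 0.25 ng/mL TGF-beta1 (stock added) for 5 hr at 37 C. Viability was read in the same wells by CellTiter-Glo luminescence after 30 min at room temperature.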

[6] = qHTS assay to identify small molecule agonists of the TGF-beta/Smad signaling pathway - cell viability counter screen (AID 1346829); further: top concentration of the series differs between compounds; nearly all actives have a fitted effect of over 45% in size
Method in brief: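 Compound-treated SBE-bla HEK 293T cells (5 hr, 37 C) were assessed for viability with CellTiter-Glo in parallel with the reporter read.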

[7] = qHTS assay to identify small molecule agonists of the TGF-beta/Smad signaling pathway (AID 1346859; active means well fitted activation curve with a large enough effect in the signal ratio in the repeat runs, not every such curve was filed as active; the % refers to the signal ratio; further: series mostly up to about 77 µM)
Method in brief: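 Fluorescence (ex 405 nm; em 460 and 530 nm) was read 2 h after LiveBLAzer FRET substrate at RT. The preceding compound treatment of overnight-plated SBE-bla HEK293T cells lasted 5 h at 37 C.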

[8] = biological target: Thyrotropin-releasing hormone receptor (Homo sapiens) (UniProt P34981); experiment: qHTS assay to identify small molecule antagonists of the thyrotropin-releasing hormone receptor (TRHR) signaling pathway (AID 1346877; active means well fitted inhibition curve with a large enough effect in the repeat runs, not every such curve was filed as active; further: series mostly up to about 51 µM)
Method in brief: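 Following an 18 h incubation at 37 °C and a 2 h calcium dye load, TRHR-HEK293 cells were exposed to compound (5 min, room temperature) and challenged with TRH, 1 nM final.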

[9] = biological target: Thyrotropin-releasing hormone receptor (Homo sapiens) (UniProt P34981); experiment: qHTS assay to identify small molecule agonists of the thyrotropin-releasing hormone receptor (TRHR) signaling pathway (AID 1346891; calls by dose curve; further: series mostly up to about 58 µM)
Method in brief: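 Agonist-mode intracellular calcium readout: kinetic fluorescence over 3 min at 1 s intervals after compound addition to TRHR-HEK293 cells (18 h seeded, 2 h dye-loaded at 37 C). Fifteen concentrations, triplicates.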

[10] = Human pregnane X receptor (PXR) small molecule agonists, qHTS cell viability counter screen (AID 1346977); further: nearly all actives have a fitted effect of over 50% in size; further: potency means the concentration at half of the fitted maximal effect
Method in brief: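 Same-well viability read: CellTiter-Fluor added after 23 hr compound exposure, fluorescence measured 1 hr later. Cells were PXR-Luc HepG2 seeded at 2,000/well in 5% charcoal-stripped FBS medium, rested 5 hr before dosing at 37 C.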

[11] = Caspase-3/7 induction in HepG2 cells by small molecules, qHTS assay (AID 1346978); further: nearly all actives have a fitted effect of over 15% in size; further: potency means the concentration at half of the fitted maximal effect
Method in brief: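 Wild-type HepG2 cells, 2,000/well, settled 5 hr at 37 C and 5% CO2, then compound-treated for 17 hr; caspase-3/7 activity read by luminescent Caspase-Glo 3/7 after 30 min at room temperature.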

[12] = Caspase-3/7 induction in CHO-K1 cells by small molecules, qHTS cell viability counter screen (AID 1346979); further: nearly all actives have a fitted effect of over 35% in size; further: potency means the concentration at half of the fitted maximal effect
Method in brief: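 Cytotoxicity counter screen: CellTiter-Fluor added to compound-treated wild-type CHO-K1 cells at 16 h (37C, 5% CO2), fluorescence measured 1 h later; same wells as caspase-3/7 measurement.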

[13] = Caspase-3/7 induction in CHO-K1 cells by small molecules, qHTS assay (AID 1346980); further: nearly all actives have a fitted effect of over 15% in size; further: potency means the concentration at half of the fitted maximal effect
Method in brief: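 Wild-type CHO-K1 cells exposed to compounds for 17hr at 37 C, 5% CO2. Caspase-3/7 activity then measured by Caspase-Glo 3/7 luminescence after 30min at room temperature.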

[14] = Caspase-3/7 induction in HepG2 cells by small molecules, qHTS cell viability counter screen (AID 1346981); further: nearly all actives have a fitted effect of over 30% in size; further: potency means the concentration at half of the fitted maximal effect
Method in brief: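 Viability determined by CellTiter-Fluor fluorescence in HepG2 wells also used for the luminescent Caspase-Glo 3/7 read. Compounds were present for 16 hr at 37 C, 5% CO2 before reagent addition.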

[15] = biological target: Nuclear receptor subfamily 1 group I member 2 (Homo sapiens) (UniProt O75469); experiment: Human pregnane X receptor (PXR) small molecule agonists, qHTS assay (AID 1346982); further: nearly all actives have a fitted effect of over 35% in size
Method in brief: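 Compound-induced hPXR transactivation of a CYP3A4 luciferase reporter was scored in HepG2 PXR-Luc cells over 24 hr at 37 C, 5% CO2, by luminescence.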

[16] = biological target: Nuclear receptor subfamily 1 group I member 2 (Rattus norvegicus) (UniProt Q9R1A7); experiment: Rat pregnane X receptor (rPXR) activation by small molecules, qHTS assay (AID 1346983); conditions: rPXR luciferase reporter cells, One-Glo luminescence, 24 h; max activation: hits give high values; further: nearly all actives have a fitted effect of over 20% in size
Method in brief: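 Cell-based rPXR activation assay: rPXR cells, 2,000 per well, rested 5hr at 37 C, then exposed to compounds in DMSO for 24 hr at 37 C. Luciferase activity read by One-Glo luminescence after 30 min at room temperature.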

[17] = biological target: Nuclear receptor subfamily 1 group I member 2 (Homo sapiens) (UniProt O75469); experiment: CYP3A4 induction through human pregnane X receptor (PXR) by small molecules, qHTS assay (AID 1346984); further: nearly all actives have a fitted effect of over 40% in size
Method in brief: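 Readings come from a luciferase reporter: DPX-2 cells, which are HepG2 cotransfected with PXR and a CYP3A4-promoter construct, were exposed to test compounds for 24 h at 37C before One-Glo detection.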

[18] = biological target: Cytochrome P450 2C19 (Homo sapiens) (UniProt P33261); experiment: Cytochrome P450 Family 2 Subfamily C Member 19 (CYP2C19) small molecule antagonists: luciferase reporter qHTS assay (AID 1671197); further: nearly all actives have a fitted effect of over 65% in size; further: potency means the concentration at half of the fitted maximal effect
Method in brief: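 P450-Glo CYP2C19 screening system; proluciferin substrate; DMSO compound stocks; 10 min RT preincubation; NADPH regeneration, 1 h at 37C; luciferin detection reagent, 20 min RT; luminescence as RLU.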

[19] = biological target: Cytochrome P450 2D6 (Homo sapiens) (UniProt P10635); experiment: Cytochrome P450 Family 2 Subfamily D Member 6 (CYP2D6) small molecule antagonists: luciferase reporter qHTS assay (AID 1671196); further: nearly all actives have a fitted effect of over 50% in size; further: potency means the concentration at half of the fitted maximal effect
Method in brief: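 Each well received CYP2D6 with its proluciferin substrate and chemical, sat 10 min, then got NADPH regeneration solution for 1 h at room temperature. Luminescence in RLU served as the activity measure.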
On the % scale 0 is the no-effect control and ±100 the full control effect.

Sequence of Cytochrome P450 2C19 (Homo sapiens) (P33261 whole entry, looked up): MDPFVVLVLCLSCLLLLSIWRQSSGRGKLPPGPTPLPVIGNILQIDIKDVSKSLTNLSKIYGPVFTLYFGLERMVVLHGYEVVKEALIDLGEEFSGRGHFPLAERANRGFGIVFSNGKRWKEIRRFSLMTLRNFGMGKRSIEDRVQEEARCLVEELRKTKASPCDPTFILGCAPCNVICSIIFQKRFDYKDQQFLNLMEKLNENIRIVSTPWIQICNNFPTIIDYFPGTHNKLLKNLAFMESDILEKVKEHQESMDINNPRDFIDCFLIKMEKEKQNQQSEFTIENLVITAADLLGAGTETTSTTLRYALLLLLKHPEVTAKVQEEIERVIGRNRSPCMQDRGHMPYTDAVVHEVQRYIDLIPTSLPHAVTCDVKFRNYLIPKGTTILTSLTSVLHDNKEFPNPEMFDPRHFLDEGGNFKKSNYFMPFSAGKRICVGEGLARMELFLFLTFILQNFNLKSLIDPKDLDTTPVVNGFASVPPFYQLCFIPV
Sequence of Thyrotropin-releasing hormone receptor (Homo sapiens) (P34981 whole entry, looked up): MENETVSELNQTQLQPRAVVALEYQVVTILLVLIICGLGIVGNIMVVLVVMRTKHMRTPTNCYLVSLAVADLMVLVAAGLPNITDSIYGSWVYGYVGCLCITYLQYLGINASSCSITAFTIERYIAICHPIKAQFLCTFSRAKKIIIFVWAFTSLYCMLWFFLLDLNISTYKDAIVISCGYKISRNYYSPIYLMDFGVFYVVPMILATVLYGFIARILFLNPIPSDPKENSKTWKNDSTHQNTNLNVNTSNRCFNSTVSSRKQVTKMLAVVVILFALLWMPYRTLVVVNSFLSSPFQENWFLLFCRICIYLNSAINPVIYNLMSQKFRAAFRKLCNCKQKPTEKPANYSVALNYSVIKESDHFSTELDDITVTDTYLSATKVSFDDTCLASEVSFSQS
Sequence of Cytochrome P450 2D6 (Homo sapiens) (P10635 whole entry, looked up): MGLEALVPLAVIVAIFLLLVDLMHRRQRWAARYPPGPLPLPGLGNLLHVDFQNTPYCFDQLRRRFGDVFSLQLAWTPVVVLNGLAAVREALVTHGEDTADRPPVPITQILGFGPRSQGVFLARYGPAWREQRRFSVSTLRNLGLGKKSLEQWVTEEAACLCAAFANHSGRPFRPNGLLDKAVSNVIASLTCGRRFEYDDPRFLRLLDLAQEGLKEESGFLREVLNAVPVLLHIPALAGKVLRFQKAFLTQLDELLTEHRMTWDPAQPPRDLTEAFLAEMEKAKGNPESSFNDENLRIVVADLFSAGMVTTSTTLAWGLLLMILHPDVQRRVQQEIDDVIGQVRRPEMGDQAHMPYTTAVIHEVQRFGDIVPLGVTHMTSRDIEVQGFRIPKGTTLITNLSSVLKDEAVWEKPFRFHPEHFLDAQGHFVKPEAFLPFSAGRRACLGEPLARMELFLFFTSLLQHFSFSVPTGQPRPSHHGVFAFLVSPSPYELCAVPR
Sequence of Nuclear receptor subfamily 1 group I member 2 (Rattus norvegicus) (Q9R1A7 whole entry, looked up): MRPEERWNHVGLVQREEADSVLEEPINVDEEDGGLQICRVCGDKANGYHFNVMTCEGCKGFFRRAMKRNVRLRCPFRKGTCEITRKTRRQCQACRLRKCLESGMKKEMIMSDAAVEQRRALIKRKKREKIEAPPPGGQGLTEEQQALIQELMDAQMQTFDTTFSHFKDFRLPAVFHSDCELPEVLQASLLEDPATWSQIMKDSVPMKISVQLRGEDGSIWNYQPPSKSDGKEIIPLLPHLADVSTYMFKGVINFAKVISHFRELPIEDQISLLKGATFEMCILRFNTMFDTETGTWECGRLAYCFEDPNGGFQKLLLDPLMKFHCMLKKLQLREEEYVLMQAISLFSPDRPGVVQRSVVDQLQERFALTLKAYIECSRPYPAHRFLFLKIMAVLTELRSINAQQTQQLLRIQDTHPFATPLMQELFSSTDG
Sequence of Nuclear receptor subfamily 1 group I member 2 (Homo sapiens) (O75469 whole entry, looked up): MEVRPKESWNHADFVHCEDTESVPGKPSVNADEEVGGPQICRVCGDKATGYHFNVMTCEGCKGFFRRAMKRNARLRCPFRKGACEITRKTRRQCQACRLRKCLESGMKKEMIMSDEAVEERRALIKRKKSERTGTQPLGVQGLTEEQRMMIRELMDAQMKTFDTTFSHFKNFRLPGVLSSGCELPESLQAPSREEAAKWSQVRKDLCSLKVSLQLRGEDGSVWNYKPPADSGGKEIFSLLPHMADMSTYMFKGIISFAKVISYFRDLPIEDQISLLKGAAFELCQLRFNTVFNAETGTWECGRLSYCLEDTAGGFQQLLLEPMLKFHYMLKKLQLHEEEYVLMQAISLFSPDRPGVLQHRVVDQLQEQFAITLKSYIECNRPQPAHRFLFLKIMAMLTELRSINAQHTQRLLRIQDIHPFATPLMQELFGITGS
Sequence of Progesterone receptor (Homo sapiens) (P06401 whole entry, looked up): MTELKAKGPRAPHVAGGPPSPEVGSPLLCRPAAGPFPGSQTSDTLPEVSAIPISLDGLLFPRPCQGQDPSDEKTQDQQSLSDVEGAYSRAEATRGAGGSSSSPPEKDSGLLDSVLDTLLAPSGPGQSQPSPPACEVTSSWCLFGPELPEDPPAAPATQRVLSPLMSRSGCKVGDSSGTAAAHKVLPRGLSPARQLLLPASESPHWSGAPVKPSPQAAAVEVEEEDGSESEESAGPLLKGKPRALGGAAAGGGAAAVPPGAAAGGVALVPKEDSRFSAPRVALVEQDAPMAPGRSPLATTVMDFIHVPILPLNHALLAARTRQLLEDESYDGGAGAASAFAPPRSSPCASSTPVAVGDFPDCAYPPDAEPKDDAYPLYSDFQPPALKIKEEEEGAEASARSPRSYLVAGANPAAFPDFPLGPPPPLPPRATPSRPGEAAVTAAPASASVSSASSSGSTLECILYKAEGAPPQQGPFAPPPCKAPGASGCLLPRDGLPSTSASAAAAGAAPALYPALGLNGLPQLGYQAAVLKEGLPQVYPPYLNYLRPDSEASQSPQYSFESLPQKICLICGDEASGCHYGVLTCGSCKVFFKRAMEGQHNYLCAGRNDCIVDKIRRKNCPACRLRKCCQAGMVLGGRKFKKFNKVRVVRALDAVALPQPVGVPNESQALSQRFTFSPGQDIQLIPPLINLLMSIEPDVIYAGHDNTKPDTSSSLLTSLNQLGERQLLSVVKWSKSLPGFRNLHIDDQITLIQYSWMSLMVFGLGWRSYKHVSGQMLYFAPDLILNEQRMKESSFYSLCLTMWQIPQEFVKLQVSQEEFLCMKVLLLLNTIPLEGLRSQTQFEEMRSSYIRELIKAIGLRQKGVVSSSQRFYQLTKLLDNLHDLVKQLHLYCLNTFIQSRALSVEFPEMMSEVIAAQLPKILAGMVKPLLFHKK

CCOCC(O)COc1ccc(NC(=O)CC[S+](C)C)cc1 (configuration not stated)
inactive: Potency [1] | Potency [2] | Potency [3] | Potency [4] | Potency [5] | outcome [6] | Potency [7] | outcome [8] | Potency [9] | Potency [10] | Potency [11] | Potency [12] | Potency [13] | Potency [14] | Potency [15] | max activation [16] -0.952% | Potency [17] | Potency [18]

C[N+]1(C)CCC(OC(=O)C(O)(c2ccccc2)C2CCCC2)C1 (configuration not stated)
inactive: Potency [1] | Potency [2] | Potency [3] | Potency [4] | Potency [5] | outcome [6] | Potency [7] | outcome [8] | Potency [9] | Potency [10] | Potency [11] | Potency [12] | Potency [13] | Potency [14] | Potency [15]

O=C(O)c1ccccc1Cl
inactive: Potency [1] | Potency [2] | Potency [3] | Potency [4] | Potency [5] | outcome [6] | Potency [7] | outcome [8] | Potency [9] | Potency [10] | Potency [11] | Potency [12] | Potency [13] | Potency [14] | Potency [15] | Potency [18]

CN1Cc2cc(C(=O)N3CCC(C4CCNCC4)CC3)ccc2NC(CC(=O)O)C1=O (configuration not stated)
inactive: Potency [1] | Potency [2] | Potency [3] | Potency [4] | Potency [5] | outcome [6] | Potency [7] | outcome [8] | Potency [9] | Potency [10] | Potency [11] | Potency [12] | Potency [13] | Potency [14] | Potency [19]

OC[C@H]1O[C@@H](OCCc2ccc(O)cc2)[C@H](O)[C@@H](O)[C@@H]1O
inactive: Potency [1] | Potency [2] | Potency [3] | Potency [4] | Potency [5] | outcome [6] | Potency [7] | outcome [8] | Potency [9] | Potency [10] | Potency [11] | Potency [12] | Potency [13] | Potency [14] | Potency [15] | Potency [18]

CCN(CC)CCNc1ccc(CNC=O)c2sc3ccc(OC)cc3c(=O)c12
active: Potency [2] 43.3 µM | Potency [3] 24.3 µM | Potency [4] 27.3 µM | Potency [10] 9.69 µM | Potency [11] 61.1 µM | Potency [12] 6.11 µM | Potency [13] 30.6 µM | Potency [14] 9.69 µM | Potency [19] 6.33 µM
inactive: Potency [1] | Potency [5] | outcome [6] | Potency [7] | outcome [8] | Potency [9] | Potency [15]

CCCn1cnc2c1c(=O)n(CCCCC(C)=O)c(=O)n2C
inactive: Potency [1] | Potency [2] | Potency [3] | Potency [4] | Potency [5] | outcome [6] | Potency [7] | outcome [8] | Potency [9] | Potency [11] | Potency [12] | Potency [13] | Potency [14] | Potency [15]

CN(C)c1ccc(C(c2ccccc2)c2ccc(N(C)C)cc2)cc1
active: Potency [2] 13.7 µM | Potency [12] 1.09 µM | Potency [19] 31.7 µM
inactive: Potency [1] | Potency [3] | Potency [4] | Potency [5] | outcome [6] | Potency [7] | outcome [8] | Potency [9] | Potency [11] | Potency [13]

CCC(Cl)CCC(Cl)C(Cl)CC(Cl)C(Cl)C(Cl)CCl (configuration not stated)
inactive: Potency [1] | Potency [2] | Potency [3] | Potency [4] | Potency [5] | outcome [6] | Potency [7] | outcome [8] | Potency [9] | Potency [11] | Potency [12] | Potency [13] | Potency [14] | Potency [15] | Potency [19] | Potency [18]

CCOC(=O)Cc1cccc2ccccc12
inactive: Potency [1] | Potency [2] | Potency [3] | Potency [4] | Potency [5] | outcome [6] | Potency [7] | outcome [8] | Potency [9] | Potency [11] | Potency [12] | Potency [13] | Potency [14] | Potency [15] | Potency [19]
active: Potency [18] 20 µM

CCCCC(CC)COC(=O)CCCCCCCCC(=O)OCC(CC)CCCC (configuration not stated)
inactive: Potency [1] | Potency [2] | Potency [3] | Potency [4] | Potency [5] | outcome [6] | outcome [8] | Potency [9] | Potency [11] | Potency [12] | Potency [13] | Potency [14] | Potency [15] | Potency [19] | Potency [18]

CC(=O)[O][Al][O]C(C)=O
inactive: Potency [1] | Potency [2] | Potency [3] | Potency [4] | Potency [5] | outcome [6] | Potency [7] | Potency [11] | Potency [12] | Potency [13] | Potency [14] | Potency [15] | max activation [16] -1.35% | Potency [17] | Potency [19] | Potency [18]

C/C=C/C=C/CO
inactive: Potency [1] | Potency [2] | Potency [3] | Potency [4] | Potency [5] | outcome [6] | Potency [10] | Potency [11] | Potency [12] | Potency [13] | Potency [14] | Potency [15] | Potency [19] | Potency [18]

CN1CCN(C(c2ccccc2)c2ccccc2)CC1
inactive: Potency [1] | Potency [2] | Potency [3] | Potency [4] | Potency [5] | outcome [6] | outcome [8] | Potency [9] | Potency [11] | Potency [12] | Potency [13] | Potency [14] | Potency [15] | max activation [16] -2.77% | Potency [17] | Potency [18]
active: Potency [19] 4.9 µM
